An excerpt weighted towards active compounds, which were near 2% of everything screened.
Rin1 Abl inh – inhibitors of human Rin1-Abl protein interaction | TR-FRET Rin1/Abl binding, biochemical | inhibition, % at 7.35 µM | AID 588664 | actives 0.4% (n = 360,000) | P00519+Q13671; in the data active means inhibition above about 5%, passing the limit was not always enough
LEDGF integ inh – blocks HIV-1 LEDGF/p75-dependent DNA integration | TR-FRET IN-LEDGF/p75 DNA integration, Eu/Cy5 | inhibition, % at 3.7 µM | actives 0.64% (n = 370,000);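 active means inhibition above the screen-wide mean plus 3 SD, cut at about 13% in these data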;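 further: signal is the Cy5 over europium emission ratio at 671 and 618 nm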
TCR CD3 inh – human TCR-CD3 binding inhibition; actives 0.37% (n = 360,000); AID 651800; TAMRA-labeled TCR probe fluorescence, biochemical; inhibition, % at 9.4 µM; in the data active means inhibition above about 19%;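 further: recombinant mutant TCR 2C K166C tagged with TAMRA read by polarization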
MBD2 inh – inhibitors of human MBD2 binding to methylated oligonucleotide; TR-FRET; actives 0.31% (n = 370,000); inhibition, % at 4.4 µM; Q9UBB5; in the data active means inhibition above about 13%
Target sequence (Q9UBB5 whole entry, looked up): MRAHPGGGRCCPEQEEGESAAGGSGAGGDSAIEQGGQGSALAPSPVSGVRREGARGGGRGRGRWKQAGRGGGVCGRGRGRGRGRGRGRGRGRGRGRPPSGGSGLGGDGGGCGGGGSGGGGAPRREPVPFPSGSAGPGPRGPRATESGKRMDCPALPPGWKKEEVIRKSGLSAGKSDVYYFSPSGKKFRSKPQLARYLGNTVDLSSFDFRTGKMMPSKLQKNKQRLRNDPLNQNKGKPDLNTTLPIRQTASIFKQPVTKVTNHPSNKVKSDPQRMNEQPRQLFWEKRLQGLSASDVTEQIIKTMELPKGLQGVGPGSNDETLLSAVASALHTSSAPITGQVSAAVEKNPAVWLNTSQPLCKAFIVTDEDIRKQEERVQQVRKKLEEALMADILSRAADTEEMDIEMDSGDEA
UHRF1 binding – UHRF1 methyl-DNA binding inhibition; actives 0.75% (n = 370,000); Q96T88; AID 687016; UHRF1 binding to methylated oligo, TR-FRET; inhibition, % at 4.4 µM; in the data active means inhibition above about 21%;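 further: UHRF1 SRA domain binding a hemimethylated CpG hairpin DNA probe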
BSA TAMRA ctr – interferes with TAMRA-BSA probe, flagging TCR-CD3 hits | actives 10% (n = 1,200) | shares compounds with TCR CD3 inh | inhibition, % at 9.4 µM | TAMRA-labeled BSA probe fluorescence counterscreen; in the data active means inhibition above about 23%
TCR-CD3 inh conf – TCR-CD3 interaction inhibition, confirmation; shares compounds with TCR CD3 inh; TAMRA-labeled TCR probe fluorescence binding assay; inhibition, % at 9.4 µM; actives 48% (n = 1,200); AID 652036; in the data active means inhibition above about 19%
UHRF1 ctr MBD2 – counter-screen for MBD2 inhibitors: human UHRF1 methylated DNA binding inhibitors; UHRF1 binding to methylated oligonucleotide, TR-FRET; inhibition, % at 4.4 µM; actives 25% (n = 1,000); shares compounds with MBD2 inh; in the data active means inhibition above about 21%;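 further: UHRF1 SRA domain binding a labeled hemimethylated CpG hairpin DNA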
MBD2 DBD conf – MBD2-DBD methyl-DNA binding inhibition, TR-FRET confirmation | shares compounds with MBD2 inh | TR-FRET MBD2-DBD binding to methylated oligonucleotide | inhibition, % at 4.4 µM | actives 26% (n = 1,000)
IN multimer act – activates HIV-1 integrase multimerization in LEDGF counter-screen; shares compounds with LEDGF integ inh; TR-FRET HIV-1 integrase multimerization, biochemical; actives 17% (n = 2,000); activation, % at 7.7 µM; in the data active means activation above about 8.9%
TR-FRET interf – optically interferes with TR-FRET readout in LEDGF counter-screen | shares compounds with LEDGF integ inh | TR-FRET optical interference counterscreen, HIV-1 IN multimerization | 2,000 tested, under 10 active | inhibition, % at 7.7 µM | AID 1053135;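 active means inhibition above the mean over all tested compounds plus 3 SD, which no compound reached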
LEDGF integ conf – LEDGF/p75-dependent HIV-1 integration inhibition, confirmation | AID 1053136 | actives 36% (n = 2,000) | inhibition, % at 3.7 µM | shares compounds with LEDGF integ inh | TR-FRET LEDGF/p75-dependent HIV-1 integration, biochemical
Numbers stand for hits; - = inactive; . = no result given. Unless noted, no stated cut-off is given here; in the data, active means inhibition above about 14%; inactive means the rest.

SMILES | Rin1 Abl inh | LEDGF integ inh | TCR CD3 inh | MBD2 inh | UHRF1 binding | BSA TAMRA ctr | TCR-CD3 inh conf | IN multimer act | TR-FRET interf | LEDGF integ conf | others
Cc1ccc(-n2c(O)c(C=Nc3ccccc3-c3n[nH]c(=S)[nH]c3=O)c3ccccc3c2=O)cc1C | - | - | 23 | - | - | - | - | . | . | .
CN(C(=O)c1cccc(S(=O)(=O)N2CCCC2)c1)C1CCCCC1 | - | - | 23 | - | - | - | - | . | . | .
CCC(=Nc1ccc(N)cc1)C1=C(O)C(C(=O)OC)C(C)(C)CC1=O (stereo not drawn) | - | 32 | 68 | - | 21 | - | - | 20 | - | -
Cc1c([N+](=O)[O-])oc2c1C(=O)NCCC2 | - | - | - | - | - | . | . | . | . | .
CN(C)c1ccc2nc3ccc(=O)cc-3sc2c1 | 14 | 73 | 145 | - | 55 | 123 | 103 | 85 | - | 82
CC(=O)Oc1c(Br)cc(N(C(C)=O)S(=O)(=O)c2ccccc2)c2ccccc12 | - | - | - | - | - | . | . | . | . | .
O=C(Cc1nnc(NC(=O)c2ccccc2)s1)N/N=C\c1ccc(O)c(O)c1 | - | 16 | 34 | - | - | - | 33 | 35 | - | 50
COc1cccc2cc(-c3nc(-c4cccs4)cs3)c(=O)oc12 | - | - | - | - | - | . | . | . | . | .
CC(C)Cc1nnc(NC(=O)CCC(=O)Nc2ccc(Cl)cc2)s1 | - | - | - | - | - | . | . | . | . | .
O=C(CSc1nnc(-c2ccco2)c(-c2ccco2)n1)c1ccccc1 | - | 57 | 35 | 17 | 58 | - | 19 | - | - | 26 | UHRF1 ctr MBD2=-;MBD2 DBD conf=-
COc1cccc2c1C(=O)c1c(O)c3c(c(O)c1C2=O)CC(O)(C(=O)CO)CC3OC1CC(N(C)C)C(O)C(C)O1 (stereo not drawn) | - | - | 147.9 | 112.7 | 96.7 | 167.2 | 136.5 | . | . | . | UHRF1 ctr MBD2=99.2;MBD2 DBD conf=111.4
CC(NC(=O)Nc1ccc(O)cc1)(C(F)(F)F)C(F)(F)F | - | 20 | 54 | - | - | - | - | - | - | -
CN(C(=O)OC(C)(C)C)c1ccc(-c2nc3ccccc3s2)cc1 | - | - | - | - | - | . | . | . | . | .
COCCCN(C(=O)Cc1ccc(S(=O)(=O)N2CCOCC2)s1)c1c(N)n(Cc2ccccc2)c(=O)[nH]c1=O | - | - | - | - | - | . | . | . | . | .
COc1cc2cc3c(N)c(C(=O)Nc4sc(C)c(C)c4C#N)sc3nc2cc1OC | - | 15 | 24 | - | - | - | - | 27 | - | 46
CS(=O)(=O)c1ccc(Cl)c(NC(=O)CCCc2nc3ccccc3c(=O)[nH]2)c1 | - | - | - | - | - | . | . | . | . | .
O=C1C=C(O)c2c(O)cc(O)c(O)c2C1=O | 58 | 60 | 63 | 49 | 77 | - | 64 | 103 | - | 84 | UHRF1 ctr MBD2=51;MBD2 DBD conf=26
Cc1ccc(/C=N\NC(=O)c2ccc3c(c2)OCO3)o1 | - | - | - | - | - | . | . | . | . | .
O=S(=O)(O)c1cc(Cl)cc(N=Nc2ccc(O)cc2O)c1O | - | 72 | 65 | - | - | 65 | 54 | 14 | - | 31
CCCCC(=Nc1ccc(N)cc1)C1=C(O)C(C(=O)OC)C(C)(C)CC1=O (stereo not drawn) | - | 46 | 50 | - | - | - | - | 19 | - | -
CC1Cc2ccccc2N1C(=O)Cn1cc(C(F)(F)F)ccc1=O (stereo not drawn) | - | - | - | - | - | . | . | . | . | .
COc1ccc(N=C2NC(=O)/C(=C/c3ccco3)S2)cc1 | - | - | - | - | - | . | . | . | . | .
O=C(CCCSc1ccccc1)Nc1nc(-c2ccco2)c(-c2ccco2)s1 | - | 20 | 23 | - | - | - | - | - | - | -

Screening results as filed in PubChem.
